# Test system: VDR:RXRa (NR concentration 270 nM, RXRa partner concentration 90 nM)
# Assay: PBM binding z-score (relative to random genomic background probes); higher = stronger binding; sequences stand for … in GC…GCGATTGACAGCGTAGAATGAAGG
# Method: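 Protein-binding microarray (Agilent 4x180K custom design, double-stranded 60-nt probes: 5' GC cap, 34-nt variable region, 24-nt constant primer region; full probe sequence given). Purified or IVT nuclear receptor:RXRα heterodimers (3:1 NR:RXRα, mostly 270:90 nM) or homodimers were incubated for 1 h in PBS with 2% milk and no ligand, then detected with Alexa488 antibodies. Fluorescence from o1-orientation probes (~5 replicates averaged) was converted to z-scores against 500 random hg19 background probes. Variable regions are seed direct-repeat (DR0–DR5) sites, all their single-nucleotide variants and half-site ablations.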
row,Sequence,PBM binding z-score
1,TCATATAGGTAAAGGGTGAAAGTCGGTGTGGTAA,1.17
2,ATCTCTAAGTAACAAGTTCAGTGAAAGAGAGGAC,1.87
3,TAGCCAAGGTCATGGGCCAGTATACCACGCGAAC,4.51
4,CAAACTAGGTCACGATAGGTCAAAGTCGAATGAC,5.51
5,TCATATAGGTAATACCGGTGAAAGTCGGCATCTA,0.463
6,TCTAGTTGGTCACGGAGGTCAGACACGACGGGTA,4.68
7,TCGAGTAGCTTACCAATGGGGCATTCAGCTTTCT,-0.487
8,CAAACTAGGTCACGAAAGGTCAATGTCGAATGAC,6.57
9,GCTAGTTGGTCAGTAAAAGCTCACACACCGGTCG,-0.481
10,GCGATTGGGGCAAAGCAGGTTACCATAAGGTTGG,0.27
11,ATCGAAAGGTCGAACGTGAGTATACCCACCCGAA,2.88
12,CCTGCTAGGTCCTGGTCAGCTAATCTACAGTATG,-0.588
13,AGAACGAGGGCACGCTGAGTTCATAGCAGAGTAG,6.39
14,TCATATAGGTAAATGCTAGGTAAAAGTCCGATCT,0.968
15,CCTACTGGGCCAAGGTTATTGATCAGTCAAAGCA,-0.0867
16,ATCTCTAGGTAAAGTACAGTGAAAGATCGATAGA,-0.177
17,TCTTGTAGATCTACAGGAGGTTAAGAAAGATCGA,0.41
18,TCATATAGGTAAAAGGTGAAATTCGGTGTGGTAA,1.58
19,GCTAGCAGGCCATTTGGGTCACTGAATGACGGGC,0.821
20,GCGACTGGGGCATCAGCAGTTTACCATAACTTAA,-0.0228

row,Sequence,PBM binding z-score
1,ATACCAAGGTGAGCGTGAGGTCGTTGATACTAAC,3.32
2,TCAGACAGGTGGAGGTAACTCAGGTACGCAGTCG,0.574
3,ATCTCTAGGTAAAGTTCAGAGAAAGATCGATAGA,1.41
4,GCTAGTTGGTCAGTAAAAGGTCACACACCGGTCG,3.89
5,CTACCAAGGTGAACAAGGTCGATGATTACTATTC,4.83
6,GGAACCAGGGCAAGTTGATAGCAGAGTTTGATGG,0.319
7,CCTATTAGTTAACCATAAGGGCAACCGAAGCTCG,0.653
8,CCTACTGGGCCAAGGCCATTGATCAGTCAAAGCA,-0.446
9,TAGCCTAGGTCAGATCGGGCAAGTATACGCTATA,0.761
10,TAGCCTAGATCATTCAGGGGCCAGTATAGAAAGC,-0.321
11,ATCGCAAGGTCGTGAGGTGAGTATACAGAAAGGC,2.33
12,ACTAGTTGGTGAGCTGAGGTCACACACAATTCGG,3.55
13,CGTCCAAGGTCAATGCTGGGTCAGTGAAAGCATT,4.79
14,TCATATAGGGAATACAGGTGAAAGTCGGCATCTA,1.11
15,ATCTCTAGGTAAGGTTCAGTGAAAGATCGATAGA,1.33
16,CCGACTGGGGCAGAAAGGTTGCCATACCATCCGG,-0.0793
17,ATCGAAAGGTCGACGACGTGAGTATACACCGTTT,2.25
18,CCTTACGGGGCACTGACAGGTTATAGCATTTGGA,-0.341
19,ACTCGGAGGACAAAGGGCAGAGCTACGCCAGTGA,-0.214
20,GCTGCTAGGTCAACTGATGGTCAGCAAAAGCTCG,1.69

# — the supplement of paper PMC6555819
